Several values for one entry are separate records, joined by “and”; a condition that tells them apart may be missing. Identical values can stand only once. Results filed as inconclusive are left out. A call without a number means that no potency is given here. A structure can be active in one record and inactive in another. Activity calls are given as the source filed them. Unless noted, the call rests on the fitted dose curve; in most records, active means well fitted curve in the direction sought with a large enough effect in the repeat runs; inconclusive means weak or mixed curves; inactive means no such curve, though single readings can be large; an effect the other way counts as inactive or inconclusive.
Columns and labels:
[1] = qHTS assay to identify small molecule agonists of the vitamin D receptor (VDR) signaling pathway - cell viability counter screen (AID 743224); further: nearly all actives have a fitted effect of over 50% in size; further: potency means the concentration at half of the fitted maximal effect
Method in brief: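 VDR-bla cell line, quantitative HTS format; 16 h compound incubation (37C, 5% CO2); ATP-based CellTiter-Glo luminescence measured in the reporter assay wells.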

[2] = qHTS assay to identify small molecule antagonists of the vitamin D receptor (VDR) signaling pathway - cell viability counter screen (AID 743225); further: nearly all actives have a fitted effect of over 50% in size
Method in brief: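 Read-out: CellTiter-Glo luminescence measured 30 min after reagent addition at room temperature. Cells were VDR-bla HEK 293T exposed 16 h at 37C, 5% CO2, to compound with 3 nM final calcitriol agonist.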

[3] = qHTS assay to identify small molecule agonists of the NFkB signaling pathway (AID 1159509; active means well fitted curve in the direction sought with a large enough effect in the signal ratio in the repeat runs, not every such curve was filed as active; the % refers to the signal ratio; further: series mostly up to about 61 µM)
Method in brief: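 ME-180 NFkB-bla, 2,000 cells/well, overnight plating; cpd pinned in DMSO, 5 h 37 C; B/G FRET substrate 1.5 h RT; ex 405, em 460/530 nm.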

[4] = qHTS assay to identify small molecule agonists of the NFkB signaling pathway - cell viability counter screen (AID 1159515; calls by dose curve; further: series mostly up to about 61 µM; nearly all actives have a fitted effect of over 55% in size)
Method in brief: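 Viability in NFkB-bla ME-180 cells was measured by CellTiter-Glo luminescence, 30 min room temperature, in wells already treated 5 hr with compounds and read for reporter FRET.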

[5] = qHTS assay to identify small molecule agonists of the endoplasmic reticulum stress response signaling pathway (AID 1159516; active means well fitted activation curve with a large enough effect in the signal ratio in the repeat runs, not every such curve was filed as active; the % refers to the signal ratio)
Method in brief: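 ER stress element reporter (bla) in HeLa. 1,500 cells/well, overnight attachment; 5 hr compound; 2 hr RT substrate; dual-emission fluorescence.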

[6] = qHTS assay to identify small molecule agonists of the endoplasmic reticulum stress response signaling pathway - cell viability counter screen (AID 1159517; calls by dose curve;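 further: HeLa cells carrying an ER stress response element beta-lactamase reporter; series mostly up to about 61 µM; nearly all actives have a fitted effect of over 50% in size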)
Method in brief: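 HeLa cells carrying an ESRE-driven beta-lactamase reporter receive compound for 5 hr at 37 C. Cell viability is then gauged with CellTiter-Glo by luminescence, 30 min at room temperature.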

[7] = qHTS assay to identify small molecule antagonists of the retinoid-related orphan receptor gamma (ROR-gamma) signaling pathway - cell viability counter screen (AID 1159520); further: nearly all actives have a fitted effect of over 50% in size
Method in brief: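 Cytotoxicity was read from cellular ATP (CellTiter-Glo luminescence) after 16 hr at 37 C with 1 uM doxycycline induction. The inducer was added 2 hr after compound transfer to Tet-on ROR gamma CHO cells.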

[8] = biological target: Nuclear receptor ROR-gamma (Homo sapiens) (UniProt P51449); assay: qHTS assay to identify small molecule antagonists of the retinoid-related orphan receptor gamma (ROR-gamma) signaling pathway (AID 1159521; further: nearly all actives have a fitted effect of over 50% in size; further: potency means the concentration at half of the fitted maximal effect)
Method in brief: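 CHO Tet-on RORγ, RORE-luc reporter. Cpd 2 h pre-incubation, then dox hyclate 1 uM final, 16 h, 37 C/5% CO2. ONE-Glo luminescence; decrease = antagonist.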

[9] = qHTS assay to identify small molecule agonists of the AP-1 signaling pathway - cell viability counter screen (AID 1159525; calls by dose curve; further: nearly all actives have a fitted effect of over 55% in size)
Method in brief: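 Luminescent ATP readout (Cell Titer Glo, 30 min RT), normalised to DMSO and tetra n-octyl ammonium bromide controls. Cells were ME-180 AP-1-bla in 0.5% dialyzed FBS Opti-MEM, with a 5 h, 37 °C compound exposure.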

[10] = qHTS assay to identify small molecule agonists of the AP-1 signaling pathway (AID 1159526; calls by dose curve; further: potency means the concentration at half of the fitted maximal effect)

Structure (SMILES)	Potency [1]	outcome [2]	outcome [3]	outcome [4]	outcome [5]	Potency [6]	outcome [7]	Potency [8]	outcome [9]	Potency [10]
C=CC(=O)NC(C)(C)CS(=O)(=O)O	inactive	inactive	inactive	inactive	inactive	inactive	inactive	inactive	inactive	inactive
CCCCNC(=O)NS(=O)(=O)c1ccc(N)cc1	inactive	inactive	inactive	inactive	inactive	inactive	inactive	inactive	inactive	inactive
COC1=CC(=O)C[C@@H](C)[C@]12Oc1c(Cl)c(OC)cc(OC)c1C2=O	inactive	inactive	inactive	inactive	inactive	inactive	inactive	8.56 µM (active) and 19.3 µM (active) and inactive	inactive	inactive
NC(=O)N1c2ccccc2C=Cc2ccccc21	inactive	inactive	inactive	inactive	inactive	–	inactive	inactive	inactive	inactive
COc1ccccc1NC(=O)CC(C)=O	inactive	inactive	inactive	inactive	inactive	inactive	inactive	inactive	inactive	inactive
CCCCCCCCCCCCCC(=O)OC(C)C	inactive	inactive	inactive	inactive	inactive	–	inactive	inactive	inactive	inactive
C=CCOC(=O)CC(C)C	inactive	inactive	inactive	inactive	inactive	inactive	inactive	inactive	inactive	inactive
O=C1CCCCCN1	inactive	inactive	inactive	inactive	inactive	inactive	inactive	inactive	inactive	inactive
C[C@]12C=CC(=O)C=C1CC[C@@H]1[C@@H]2C(=O)C[C@@]2(C)[C@H]1CC[C@]2(O)C(=O)CO	inactive	inactive	inactive	inactive	inactive	inactive	inactive	inactive	inactive	inactive
COCCOCCOC	inactive	inactive	inactive	inactive	inactive	–	inactive	inactive	inactive	inactive
COc1ccc(O)cc1	inactive	inactive	inactive	inactive	inactive	inactive	inactive	–	inactive	inactive
CN(C)Cc1cc(CN(C)C)c(O)c(CN(C)C)c1	inactive	inactive	inactive	inactive	inactive	–	inactive	inactive	inactive	inactive
O=C(O)CCCCC1CCSS1 (stereo unspecified)	inactive	inactive	inactive	inactive	inactive	inactive	inactive	inactive	inactive	27.5 µM (active) and inactive
Cn1cnc2c1c(=O)[nH]c(=O)n2C	inactive	inactive	inactive	inactive	inactive	–	inactive	inactive	inactive	inactive
O=c1cc[nH]c(=O)[nH]1	inactive	inactive	inactive	inactive	inactive	inactive	inactive	inactive	inactive	inactive
COCC(C)N (stereo unspecified)	inactive	inactive	inactive	inactive	inactive	inactive	inactive	inactive	inactive	inactive
O=C(O)CN(CC(=O)O)CC(=O)O	inactive	inactive	inactive	inactive	inactive	–	inactive	inactive	inactive	inactive
NC(=O)N/N=C/c1ccc([N+](=O)[O-])o1	inactive	inactive	inactive	inactive	inactive	–	inactive	inactive	inactive	inactive
Nc1ccc(N=Nc2ccccc2)c(N)n1	inactive	inactive	inactive	inactive	–	inactive	inactive	inactive	inactive	inactive
C[C@]12CC[C@@H]3c4ccc(O)cc4C[C@@H](CCCCCCCCCS(=O)CCCC(F)(F)C(F)(F)F)[C@H]3[C@@H]1CC[C@@H]2O (stereo partly specified)	inactive	inactive	inactive	inactive	inactive	–	inactive	–	inactive	inactive
C#C[C@]1(O)CC[C@H]2[C@@H]3CCC4=CC(=O)CC[C@@H]4[C@H]3CC[C@@]21CC	inactive	inactive	inactive	inactive	inactive	–	inactive	48.6 µM (active) and inactive	inactive	inactive
O=[N+]([O-])c1ccc(O)cc1	inactive	inactive	inactive	inactive	inactive	–	inactive	–	inactive	inactive
CC(=O)/C=C/C1=C(C)CCCC1(C)C	inactive	inactive	–	inactive	inactive	–	inactive	inactive	inactive	inactive
O=C(O)Cc1cccc2ccccc12	inactive	inactive	inactive	inactive	inactive	–	inactive	inactive	inactive	inactive

Structure (SMILES)	Potency [1]	outcome [2]	outcome [3]	outcome [4]	outcome [5]	Potency [6]	outcome [7]	Potency [8]	outcome [9]	Potency [10]
CN(C)C=O	inactive	inactive	inactive	inactive	inactive	–	inactive	inactive	inactive	inactive
NC(=O)OCC(COC(N)=O)c1ccccc1	inactive	inactive	inactive	inactive	inactive	–	inactive	inactive	inactive	inactive
COc1cc(C=O)ccc1O	inactive	inactive	inactive	inactive	inactive	–	inactive	inactive	inactive	inactive
NC(=O)c1ccc([N+](=O)[O-])cc1Cl	inactive	inactive	inactive	inactive	inactive	–	inactive	inactive	inactive	inactive
CC(C)(C)CC(C)(C)c1ccc(O)c(-n2nc3ccccc3n2)c1	inactive	inactive	inactive	inactive	inactive	–	inactive	49.2 µM (active) and inactive	inactive	inactive
OC[C@@H](O)[C@@H](O)[C@H](O)[C@H](O)CO	inactive	inactive	inactive	inactive	inactive	–	inactive	inactive	inactive	inactive
CC(C)=CCC/C(C)=C/CO	inactive	inactive	–	inactive	inactive	–	inactive	inactive	inactive	inactive
C=C(C)C(N)=O	inactive	inactive	inactive	inactive	inactive	–	inactive	inactive	inactive	inactive
CC(=O)OC/C=C(C)/C=C/C=C(C)/C=C/C1=C(C)CCCC1(C)C	inactive	inactive	inactive	inactive	inactive	–	inactive	inactive	inactive	inactive
C/C=C/c1ccc(O)c(OC)c1	inactive	inactive	–	inactive	inactive	inactive	inactive	inactive	inactive	inactive
CC(O)COc1ccccc1 (stereo unspecified)	inactive	inactive	inactive	inactive	inactive	–	inactive	inactive	inactive	inactive
Cc1cccc2ccccc12	inactive	inactive	inactive	inactive	inactive	–	inactive	inactive	inactive	inactive
O=C1OC(c2ccc(O)cc2)(c2ccc(O)cc2)c2ccccc21	48.7 µM (active) and inactive	inactive	inactive	inactive	inactive	–	inactive	8.57 µM (active) and inactive	inactive	–
CCCCOCCOCCSC#N	inactive	inactive	inactive	inactive	inactive	–	inactive	inactive	inactive	inactive
COc1cc2c(c(OC)c1OC)-c1ccc(OC)c(=O)cc1[C@@H](NC(C)=O)CC2	inactive	inactive	inactive	inactive	–	inactive	inactive	538 nM (active) and 686 nM (active) and 37.6 nM (active)	inactive	172 nM (active)
C1CNCCN1	inactive	inactive	inactive	inactive	inactive	–	inactive	inactive	inactive	inactive
NC(N)=NC(N)=NCCc1ccccc1	inactive	inactive	inactive	inactive	inactive	–	inactive	30.6 µM (active)	inactive	inactive
Oc1cccc(O)c1	inactive	inactive	inactive	inactive	inactive	–	inactive	inactive	inactive	inactive
COc1cc(O)c(C(=O)c2ccccc2)cc1S(=O)(=O)O	inactive	inactive	inactive	inactive	inactive	–	inactive	inactive	inactive	inactive
COC(=O)c1ccc(O)cc1	inactive	inactive	inactive	inactive	inactive	–	inactive	–	inactive	inactive
C[C@]12CC[C@@H]3c4ccc(O)cc4CC[C@H]3[C@@H]1CCC2=O	inactive	inactive	inactive	inactive	inactive	–	inactive	–	inactive	inactive
Cc1ccc(O)c(-n2nc3ccccc3n2)c1	inactive	inactive	inactive	inactive	inactive	–	inactive	inactive	inactive	inactive
O=c1c(-c2ccc(O)cc2)coc2cc(O)cc(O)c12	inactive	inactive	inactive	inactive	inactive	–	inactive	inactive	inactive	inactive
